Results reported in PubChem BioAssay.
Active and inactive are the calls of the source. Unless noted, no rule for the calls is given here.

Assays:
[1] = HepG2 liver cancer cell viability effects, profiling panel, resazurin fluorescence, 24 h, PK04 Diversity Set (AID 1172); conditions: higher = more signal
[2] = basal S. cerevisiae growth modulation, no modifier, primary screen, OD600, strain BY4716, 24 h, basal condition (AID 1173); conditions: OD600, 24 h, higher = more signal, called active from +8 up or from −8 down
[3] = MM1S myeloma cell viability, profiling panel, resazurin fluorescence, basal, 24 h, PK04 Diversity Set (AID 1174); conditions: higher = more signal, called active from +8 up or from −8 down;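 also: MM1S multiple myeloma cell line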
[4] = target: Dihydroorotate dehydrogenase (quinone), mitochondrial (Plasmodium falciparum (isolate 3D7)) (UniProt Q08210); assay: PfDHODH enzyme inhibitors, primary screen, biochemical, C-terminal His tag, absorbance 600 nm (AID 1175); conditions: DCIP absorbance 600 nm, higher = more signal, called active from +8 up or from −8 down;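 also: recombinant parasite enzyme with a five histidine tag at its C terminus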
Dihydroorotate dehydrogenase (quinone), mitochondrial (Plasmodium falciparum (isolate 3D7)), sequence (Q08210 whole entry, looked up): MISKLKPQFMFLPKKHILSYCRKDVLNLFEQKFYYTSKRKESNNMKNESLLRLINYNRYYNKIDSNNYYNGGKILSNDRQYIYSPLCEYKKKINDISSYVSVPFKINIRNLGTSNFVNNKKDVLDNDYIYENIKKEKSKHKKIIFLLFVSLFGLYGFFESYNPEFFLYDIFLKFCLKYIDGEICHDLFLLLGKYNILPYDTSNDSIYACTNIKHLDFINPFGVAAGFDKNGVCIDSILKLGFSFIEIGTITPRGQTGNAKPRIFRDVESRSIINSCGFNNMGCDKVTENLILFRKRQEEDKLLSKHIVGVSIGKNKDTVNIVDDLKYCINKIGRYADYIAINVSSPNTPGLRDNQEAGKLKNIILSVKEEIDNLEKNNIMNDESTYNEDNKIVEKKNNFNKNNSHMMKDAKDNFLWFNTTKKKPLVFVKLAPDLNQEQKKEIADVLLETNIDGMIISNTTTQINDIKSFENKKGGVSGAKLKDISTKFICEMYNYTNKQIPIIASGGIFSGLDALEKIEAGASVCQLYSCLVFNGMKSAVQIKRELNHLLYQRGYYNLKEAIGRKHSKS

[5] = P. aeruginosa biofilm formation inhibitors, primary screen, strain PAO1, LB-PBS medium, absorbance 600 nm (AID 1176); conditions: P. aeruginosa PAO1 growth/biofilm, A600, 12 h; higher = more signal
[6] = S. cerevisiae RM11-1a growth modifiers, primary screen, strain RM11-1a, OD600, basal, 24 h (AID 1177); conditions: OD600, 24 h, higher = more signal, called active from +8 up or from −8 down;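 also: cultures grown under basal conditions with no added stressor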
[7] = E. coli acrAB mutant growth effects, primary screen, E. coli filamentation inducers, strain DRC39, OD650, 24 h (AID 1178); conditions: higher = more signal, called active from +8 up or from −8 down;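 also: growth measured as culture turbidity by optical density at 650 nm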
[8] = E. coli acrAB mutant growth effects, primary screen, E. coli filamentation inducers, strain DRC39, OD650, 48 h (AID 1179);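 also: screen aims at cell division blockers that make cells filament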; conditions: E. coli DRC39 delta-acrAB growth, higher = more signal, called active from +8 up or from −8 down
[9] = RPMI8226 myeloma cell viability, profiling panel, resazurin fluorescence, basal, 24 h, PK04 Diversity Set (AID 1180); conditions: higher = more signal;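 also: RPMI8826 multiple myeloma cell line at 5000 cells per well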
[10] = target: E3 ubiquitin-protein ligase XIAP (Homo sapiens) (UniProt P98170); assay: XIAP binders, primary screen, biophysical, small-molecule microarray, fluorescence 635 nm (AID 1181); conditions: small-molecule microarray binding, higher = more signal;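 also: score merges 667 nm emission and signal to noise over triplicate slides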
E3 ubiquitin-protein ligase XIAP (Homo sapiens), sequence (P98170 whole entry, looked up): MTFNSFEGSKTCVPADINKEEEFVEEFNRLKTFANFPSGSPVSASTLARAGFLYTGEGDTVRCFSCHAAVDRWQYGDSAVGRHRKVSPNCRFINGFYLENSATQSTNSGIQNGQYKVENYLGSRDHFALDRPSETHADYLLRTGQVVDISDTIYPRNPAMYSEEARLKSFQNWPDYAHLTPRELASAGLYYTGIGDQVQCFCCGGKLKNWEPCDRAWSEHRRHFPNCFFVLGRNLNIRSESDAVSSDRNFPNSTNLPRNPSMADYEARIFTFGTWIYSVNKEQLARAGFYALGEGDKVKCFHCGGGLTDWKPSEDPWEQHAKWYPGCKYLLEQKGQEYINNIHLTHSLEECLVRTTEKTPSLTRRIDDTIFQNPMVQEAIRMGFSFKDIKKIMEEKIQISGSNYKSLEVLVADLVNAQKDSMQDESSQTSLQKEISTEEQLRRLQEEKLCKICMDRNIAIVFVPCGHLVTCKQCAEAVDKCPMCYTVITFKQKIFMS

[11] = test system: XIP peptide (Xip251-270) binding; assay: small-molecule binders of XIP peptide, primary screen, biochemical, small-molecule microarray, fluorescence 635/667 nm, 0.1 µg/mL protein (AID 1182); conditions: fluorescent protein binding, 635 nm, higher = more signal, called active from +8 up or from −8 down
[12] = test system: XIP peptide (Xip251-270); assay: small-molecule binders of XIP peptide, primary screen, biochemical, small-molecule microarray, fluorescence 635/667 nm, 0.5 µg/mL protein (AID 1183); conditions: small-molecule microarray binding, fluorescence 635 nm; higher = more signal
[13] = Plasmodium falciparum growth inhibition, primary screen, strain 3D7, DAPI fluorescence, 100 nL (AID 1184);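 also: parasites grown inside human red blood cells in medium with human serum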; conditions: P. falciparum 3D7 growth, 3 d, higher = more signal
[14] = target: Homeobox protein Hox-A13 (Mus musculus) (UniProt Q62424); assay: inhibitors of HoxA13-DNA binding, primary screen, biochemical, fluorescence polarization, labeled oligonucleotide (AID 1185); conditions: 15 min, higher = more signal, called active from +8 up or from −8 down
Homeobox protein Hox-A13 (Mus musculus), sequence (Q62424 whole entry, looked up): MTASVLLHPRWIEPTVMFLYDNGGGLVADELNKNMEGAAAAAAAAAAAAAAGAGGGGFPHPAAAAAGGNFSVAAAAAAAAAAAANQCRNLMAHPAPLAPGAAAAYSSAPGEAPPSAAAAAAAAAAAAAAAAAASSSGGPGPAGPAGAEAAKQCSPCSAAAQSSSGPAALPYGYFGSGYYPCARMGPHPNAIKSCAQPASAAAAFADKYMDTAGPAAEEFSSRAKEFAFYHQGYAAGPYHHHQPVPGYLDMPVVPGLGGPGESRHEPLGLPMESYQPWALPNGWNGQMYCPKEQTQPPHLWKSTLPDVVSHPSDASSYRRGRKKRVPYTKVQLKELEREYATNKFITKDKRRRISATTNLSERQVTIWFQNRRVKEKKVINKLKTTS

[15] = inhibitors of hydroxyurea-induced Chk1 phosphorylation, primary screen, imaging, HeLa, phospho-Chk1 antibody, percent positive cells (AID 1186); conditions: hydroxyurea-induced phospho-Chk1 immunofluorescence imaging, higher = more signal
[16] = inhibitors of hydroxyurea-induced Chk1 phosphorylation, primary screen, imaging, HeLa, phospho-Chk1 nuclear intensity (AID 1187); conditions: hydroxyurea-induced phospho-Chk1 immunofluorescence imaging, higher = more signal

| Compound | z-score [1] | z-score [2] | z-score [3] | composite z-score [4] | z-score [5] | z-score [6] | z-score [7] | z-score [8] | z-score [9] | composite z-score [10] | composite z-score [11] | composite z-score [12] | z-score [13] | z-score [14] | z-score [15] | z-score [16] |
| --- | --- | --- | --- | --- | --- | --- | --- | --- | --- | --- | --- | --- | --- | --- | --- | --- |
| COC(=O)[C@@]1(Cc2ccc(F)cc2)[C@H]2c3cc(C(=O)N(C)C)n(CCN4CCOCC4)c3C[C@H]2CN1C(=O)c1ccccc1 | 0.255 | 1.22 (inactive) | -0.663 (inactive) | -0.521 (inactive) | 0.0818 (inactive) | 0.7 (inactive) | 0.187 (inactive) | -0.957 (inactive) | 0.874 | 0.138 | 0.673 (inactive) | 0.811 | -1.45 | -6.83 (inactive) | -0.366 (inactive) | -0.245 (inactive) |
| CC(=O)c1ccc(C(O)C2C=CC3C(=O)N(C)C(=O)C3N2NC(=O)OC(C)(C)C)cc1 (stereo not drawn) | -1.69 | 1.74 (inactive) | -1.04 (inactive) | 0.625 (inactive) | 0.378 (inactive) | 0.845 (inactive) | -0.9 (inactive) | -0.47 (inactive) | -1.05 | 0.155 | 2.44 (inactive) | 0.763 | -0.29 | -1.11 (inactive) | 0.976 (inactive) | 0.688 (inactive) |
| NCCCC[C@@H]1NC(=O)[C@H]2C[C@@H](C(=O)NCc3ccc(F)cc3)[C@@H](c3cccc(OCCO)c3)N2C1=O | -1.49 | -0.956 (inactive) | 0.646 (inactive) | 0.22 (inactive) | 0.379 (inactive) | 1.57 (inactive) | 0.71 (inactive) | 0.896 (inactive) | 1.04 | -0.271 | 0.752 (inactive) | 0.837 | 0.0979 | 5.72 (inactive) | -0.281 (inactive) | -0.45 (inactive) |
| Cc1ccccc1C(O)C1C=CC2C(=O)N(c3ccccc3)C(=O)C2N1Nc1ccccc1F (stereo not drawn) | -0.954 | -0.822 (inactive) | -1.08 (inactive) | 0.115 (inactive) | 1.07 (inactive) | 0.362 (inactive) | -0.274 (inactive) | -0.542 (inactive) | -1.01 | 0.202 | 1.5 (inactive) | 0.646 | 0.907 | -2.9 (inactive) | 1.27 (inactive) | 1.11 (inactive) |
| COc1ccc(C#Cc2ccc3c(c2)[C@]2(C(=O)N3)[C@H](C(=O)Nc3nc4ccccc4s3)[C@H]3C(=O)O[C@H](c4ccccc4)[C@H](c4ccccc4)N3[C@@H]2c2ccc(OCCO)cc2)cc1 | 0.839 | 2.43 (inactive) | -0.625 (inactive) | -22.3 (active) | 2.93 (inactive) | 2.53 (inactive) | 0.544 (inactive) | 0.196 (inactive) | -0.639 | 0.0849 | -0.509 (inactive) | 0.782 | -0.668 | 1.71 (inactive) | 0.218 (inactive) | -0.0348 (inactive) |
| Cc1ccc(S(=O)(=O)N2[C@@H](c3ccccc3)C(C(=O)O)=CC[C@H]2c2ccc(C#N)cc2)cc1 | -0.847 | -0.647 (inactive) | -1.35 (inactive) | 0.0114 (inactive) | 0.0794 (inactive) | 0.11 (inactive) | -0.674 (inactive) | -0.841 (inactive) | -1.28 | 0.15 | 0.556 (inactive) | 0.848 | -1.26 | -6.06 (inactive) | 0.0247 (inactive) | -0.206 (inactive) |
| O=C1C2C=CC(C(O)C(c3ccccc3)c3ccccc3)N(Nc3ccccc3)C2C(=O)N1c1ccccc1 (stereo not drawn) | 0.9 | -0.659 (inactive) | -1.05 (inactive) | 1.09 (inactive) | 1.26 (inactive) | 0.347 (inactive) | -0.615 (inactive) | -0.0085 (inactive) | -0.403 | 0.34 | 2.35 (inactive) | 0.722 | -0.28 | -1.33 (inactive) | -0.571 (inactive) | -0.706 (inactive) |
| C=CCC(OC(C)=O)[C@@H]1[C@@H](N(Cc2ccc(-c3cccc(C(F)(F)F)c3)o2)C(=O)Cc2ccc(F)cc2)c2cc(OCCCO)ccc2N1C(=O)c1ccc2ccccc2c1 (stereo partly drawn) | 0.589 | -0.382 (inactive) | 0.81 (inactive) | -1.26 (inactive) | -0.194 (inactive) | -0.423 (inactive) | 0.227 (inactive) | 0.369 (inactive) | 0.934 | -0.224 | -0.502 (inactive) | -0.669 | -0.681 | -1.3 (inactive) | 0.627 (inactive) | 0.835 (inactive) |
| CCc1cccc(NC(=O)O[C@H]2[C@H](OC(=O)Nc3ccc4c(c3)OCO4)[C@H](OC(=O)Nc3ccc4c(c3)OCO4)[C@@H](OC)O[C@@H]2CO)c1 | -0.585 | 0.613 (inactive) | -1.44 (inactive) | -1.12 (inactive) | 0.317 (inactive) | 1.97 (inactive) | 1.65 (inactive) | 0.853 (inactive) | -1.47 | -0.184 | 2.3 (inactive) | 0.791 | -2.26 | -9.9 (active) | -0.392 (inactive) | -0.0612 (inactive) |
| COC(=O)Cn1c(C(=O)N(C)C)cc2c1C[C@H]1CN(C(=O)c3ccccc3)[C@@](Cc3ccc(OC)cc3)(C(=O)OC)[C@@H]21 | -0.708 | 1.15 (inactive) | -0.667 (inactive) | 0.072 (inactive) | -0.0424 (inactive) | 0.555 (inactive) | -0.552 (inactive) | -0.263 (inactive) | -0.876 | -0.158 | 1.28 (inactive) | 0.59 | -1.62 | -5.22 (inactive) | 0.0109 (inactive) | 0.295 (inactive) |
| COc1ccc([Si](C)(C)[C@@H]2[C@@H](CCO)O[C@]3(C(=O)N(Cc4ccccc4)c4ccc(N5C(=O)c6ccccc6Oc6ccccc65)cc43)[C@H]2C)cc1 | 1.09 | 1.84 (inactive) | -1.3 (inactive) | -0.641 (inactive) | 0.225 (inactive) | 3.88 (inactive) | 0.727 (inactive) | 0.435 (inactive) | -1.81 | -0.157 | 0.664 (inactive) | 0.299 | -0.119 | -1.08 (inactive) | -0.83 (inactive) | -0.253 (inactive) |
| COCCOC(=O)N1C(=O)[C@@]2(c3cc(C#CC4=CCCCC4)ccc31)[C@H](C(=O)N1CCN(c3ncccn3)CC1)[C@H]1C(=O)O[C@H](c3ccccc3)[C@H](c3ccccc3)N1[C@@H]2c1ccccc1OCCO | 1.32 | 1.23 (inactive) | 1.02 (inactive) | 0.598 (inactive) | 4.43 (inactive) | 1.64 (inactive) | -0.368 (inactive) | -0.514 (inactive) | 0.318 | -0.312 | 0.506 (inactive) | 0.59 | -2.32 | 2.82 (inactive) | -0.274 (inactive) | -0.475 (inactive) |
| COCCOC(=O)N1C(=O)[C@@]2(c3cc(C#CC4=CCCCC4)ccc31)[C@H](C(=O)N1CCc3cc(OC)c(OC)cc3C1)[C@H]1C(=O)O[C@H](c3ccccc3)[C@H](c3ccccc3)N1[C@@H]2c1ccc(O)cc1 | -0.03 | 0.935 (inactive) | -0.0713 (inactive) | 0.0434 (inactive) | 0.802 (inactive) | 2.23 (inactive) | -0.724 (inactive) | -0.169 (inactive) | 0.485 | 0.072 | 1.49 (inactive) | 0.795 | -1.8 | 0.129 (inactive) | -0.0825 (inactive) | 0.246 (inactive) |
| COc1ccc([Si](C)(C)[C@H]2[C@H](CCn3cc([C@H](O)c4ccccc4)nn3)O[C@@]3(C(=O)N(c4ccccc4)c4ccccc43)[C@@H]2C)cc1 | 0.378 | 0.885 (inactive) | -1.82 (inactive) | 0.413 (inactive) | 0.131 (inactive) | 2.12 (inactive) | 0.346 (inactive) | 0.0139 (inactive) | -1.34 | -0.316 | -0.292 (inactive) | 0.505 | -1.18 | -3.4 (inactive) | -0.282 (inactive) | -0.513 (inactive) |
| COc1ccc(CCNC(=O)[C@@H]2c3ccccc3C(=O)N(CC34CC5CC(CC(C5)C3)C4)[C@H]2c2ccc(CO)cc2)cc1 | 0.556 | -0.547 (inactive) | -1.05 (inactive) | 0.12 (inactive) | 0.565 (inactive) | -0.134 (inactive) | 0.517 (inactive) | 0.119 (inactive) | 0.618 | 0.399 | 1.92 (inactive) | 0.55 | -2.14 | -4.4 (inactive) | -0.0198 (inactive) | 0.432 (inactive) |
| CCCCCN1CC=CC23O[C@@H]4C=CCOC(=O)[C@@H]4[C@H]2C(=O)N(CCCCCO)[C@@H]3C1=O (stereo partly drawn) | 0.773 | -0.284 (inactive) | -0.295 (inactive) | -1.09 (inactive) | 0.441 (inactive) | -0.196 (inactive) | -0.151 (inactive) | -0.352 (inactive) | 0.0715 | -0.244 | 0.213 (inactive) | -0.228 | -0.423 | -3.88 (inactive) | -0.845 (inactive) | -0.498 (inactive) |
| CC(=O)n1cc(C(O)C2C=CC3C(=O)N(c4ccccc4)C(=O)C3N2Nc2ccccc2F)c2ccccc21 (stereo not drawn) | 0.68 | -1.34 (inactive) | -0.223 (inactive) | -0.349 (inactive) | 1.54 (inactive) | -0.86 (inactive) | 0.8 (inactive) | 0.86 (inactive) | 0.0072 | 0.439 | 0.0433 (inactive) | 0.752 | -0.153 | -4.01 (inactive) | -0.0566 (inactive) | 0.153 (inactive) |
| O=C1NC(=O)C2C1C=CC(C(O)c1ccc(F)cc1)N2Nc1ccccn1 (stereo not drawn) | -1.78 | 0.272 (inactive) | -1.28 (inactive) | 0.791 (inactive) | 1.77 (inactive) | 0.624 (inactive) | -0.684 (inactive) | -0.69 (inactive) | -1.64 | 0.172 | -0.184 (inactive) | 0.13 | 1.25 | -1.55 (inactive) | 0.255 (inactive) | 0.0273 (inactive) |
